Screens as filed in PubChem.
Only some compounds are listed: those with a hit (about 7.5% of all), similar ones and a draw of the others.
KinaseGlo FLuc: Kinase-Glo luciferase inhibition (counter-screen) | Q27757 | Kinase-Glo luciferase, ATP luminescence, 8 min | Potency, µM (series often up to 38.3 µM), inactives show at the top dose activity change, negative = inhibition, most hits filed as inhibitors | hit rate 0.28% among 200,000 | AID 1379; also: % is scaled to controls: 0 for no effect and ±100 for the full control effect; nearly all actives have a fitted effect of over 60% in size
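Light output from Kinase-Glo luciferase with luciferin and 10 uM ATP in 50 mM imidazole pH 7.2, KCl, MgCl2, Tween 20, BSA; compound pin-delivered, 8-min ambient incubation, then luminescence read.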
FLuc modulator: inhibits or activates purified firefly luciferase, miR-21 counter-screen; purified FLuc, Km substrates, luminescence inhibition; Potency, µM (highest dose often 57.5 µM), for the others: at the top dose activity change, negative = inhibition, hits mostly inhibitors; hit rate 6.9% among 360,000; AID 588342;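 also: plate controls were vehicle for no effect and reference inhibitor for full effect; nearly all actives have a fitted effect of over 55% in size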
Target sequence (P08659 whole entry, looked up): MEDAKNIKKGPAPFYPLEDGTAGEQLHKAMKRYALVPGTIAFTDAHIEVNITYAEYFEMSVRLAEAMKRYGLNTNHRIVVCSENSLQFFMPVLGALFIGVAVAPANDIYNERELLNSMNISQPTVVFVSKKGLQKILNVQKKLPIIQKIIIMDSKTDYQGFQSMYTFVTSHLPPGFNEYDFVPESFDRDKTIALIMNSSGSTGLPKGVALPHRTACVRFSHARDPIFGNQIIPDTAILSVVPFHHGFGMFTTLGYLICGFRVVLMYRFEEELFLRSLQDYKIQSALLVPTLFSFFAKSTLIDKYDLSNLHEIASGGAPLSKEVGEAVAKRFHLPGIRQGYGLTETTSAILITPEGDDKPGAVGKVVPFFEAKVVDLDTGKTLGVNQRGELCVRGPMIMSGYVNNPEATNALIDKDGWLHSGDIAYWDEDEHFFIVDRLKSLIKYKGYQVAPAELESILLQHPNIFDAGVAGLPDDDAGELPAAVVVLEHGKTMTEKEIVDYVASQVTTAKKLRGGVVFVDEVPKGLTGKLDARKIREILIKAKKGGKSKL
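Biochemical qHTS of compounds, final roughly 60 µM downward over six points, against 10 nM purified firefly luciferase using Km concentrations of substrates (10 uM D-luciferin, 10 uM ATP) in Tris acetate pH 7.5 buffer; luminescence output.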
SMN2 splice enh: increases expression of the SMN2 splice variant; AID 1458; HEK293 SMN2-luciferase splicing reporter, luminescence, 30-36 h; hit rate 2.8% among 210,000; Potency, µM (highest dose often 46.1 µM), without a hit: at the highest dose activity change, positive = activation, actives largely listed as activators; also: % of control where 0% means no effect; nearly all actives have a fitted effect of over 55% in size
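HEK293 cells carry an SMN2 […]–luciferase reporter in which exon 7 inclusion puts luciferase in frame. Cells were plated 10-12 h before compound addition, then incubated 30-36 h at 37C. ONE-Glo luminescence was read; sodium butyrate at 4.5 mM final served as control.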
Rab9 prom act: activators of Rab9 promoter; Huh7 Rab9 promoter-luciferase reporter, luminescence, 24 h; Potency, µM (top dose mostly 9.22 µM), inactives show at the highest dose activation, negative = inhibition, actives largely listed as activators; hit rate 2.8% among 320,000; AID 485297; also: % of control where 0% means no effect; nearly all actives have a fitted effect of over 60% in size
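Cells were plated at 1500 per well in reduced-serum medium with 10% FBS and left 2 h. Compound in DMSO was then added for 24 h at 37 °C. Reporter signal was read by luminescence after 10 min with luciferase detection reagent.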
ELG1 genotoxic: genotoxicity induction in ELG1-luciferase HEK293T cells; HEK293T ELG1-luciferase reporter, luminescence, 16 h; Potency, µM (highest dose often 46 µM), inactives show top-dose activity change, positive = activation, hits mostly activators; hit rate 1.3% among 330,000; AID 504466; also: % of control where 0% means no effect; nearly all actives have a fitted effect of over 60% in size
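Cells (2,000/well) expressing the ELG1-luciferase fusion are dosed by pin tool and kept 16 hr at 37 °C, 5% CO2. Signal comes from ONE-Glo luciferase reagent after 30 min at room temperature.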
NPC1 prom act: NPC1 promoter activation; Huh7 NPC1 promoter luciferase reporter, 24 h; Potency, µM (series often up to 9.22 µM), without a hit: at the highest dose activation, most hits filed as activators; hit rate 2.4% among 320,000; AID 485313; also: % of control where 0% means no effect; nearly all actives have a fitted effect of over 60% in size
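Readout is luciferase luminescence, reflecting NPC1 promoter activation in stably transfected Huh7 cells after 24 h compound exposure at 37 °C in reduced-serum medium with 10% FBS.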
Active calls of the source: *; ? = inconclusive; · = not tested or not shown; [ ] = another dose, or the depositor's remark. Calls follow the shape of the dose curve; as a rule, active = well fitted curve in the direction sought with a large enough effect; inconclusive = small, poorly fitted or top-dose-only effect, or another doubt; inactive = no such curve, though single readings can be large; an effect the other way counts as inactive or inconclusive. Potency is read from the fitted curve at half-maximal effect.

SMILES | KinaseGlo FLuc | FLuc modulator | SMN2 splice enh | Rab9 prom act | ELG1 genotoxic | NPC1 prom act
CC(=O)NNc1cc(C)nc(N)n1 | · | 2% | · | -4% | -1% | 5%
CCc1ccc(-c2cn3nc(C)c(C)nc3n2)cc1 | -4% | 0.38µM* | -18% | ? | 0% | 0.089µM*
COc1ccccc1C(=O)O/N=C(\N)c1ccccc1Cl | 1% | ? | 22µM* | ? | ? | 4%
COc1ccccc1NC(=O)c1cc2cc(Br)ccc2cc1O | · | 17µM* | · | -5% | -10% | 1%
CCC(NC(=O)c1cc(COc2ccc(OC)cc2Cl)on1)c1ccncc1 (centres undefined) | · | 12µM* | · | ? | 16% | 25%
Cc1ccc(Nc2ncnc3c2cnn3-c2ccccc2)c(C)c1 | · | 19µM* | · | · | · | ·
COCC(C)NC(=O)c1nn(Cc2ccccc2)c(=O)c2ccccc12 (centres undefined) | · | -2% | · | 0% | 8% | 2%
Cn1c(=O)c(C(=O)NCc2ccccc2)c(O)c2ccccc21 | · | 17µM* | · | ? | -1% | ?
Cc1ccc(/C=N/Nc2cccc3cccnc23)c(O)c1 | · | 1.5µM* | · | ? | ? | 4µM*
Oc1ccc2ccccc2c1/C=N/n1cnnc1 | 2% | -1% | 4% | 0% | 0% | -6%
Cn1cccc1C(=O)NC(=O)COC(=O)c1ccc(O)cc1 | -2% | -13% | -9% | 9% | 7% | -28%
Cn1cccc1/C=N/NC(=O)c1cccs1 | · | 15µM* | · | ? | ? | ?
COc1ccccc1C(=O)NC(CCSC)C(=O)NNC(=O)c1ccncc1 (centres undefined) | · | 2% | · | 0% | -1% | -1%
COc1ccc(N(CC(=O)Nc2cc(C)ccc2C)S(=O)(=O)c2ccc(OC)c(OC)c2)cc1 | · | -10% | -6% | · | · | ·
CC(=O)CSc1ncnc2c1oc1ccccc12 | -9% | ? | 15% | 9% | ? | 18%
Cc1ccc(C(=O)Nc2ccc3cn[nH]c3c2)cc1S(=O)(=O)N1CCCCC1 | -7% | 21µM* | 1% | ? | 15% | ?
CC(=O)c1ccc(OC(=O)/C=C/c2ccccc2)cc1 | · | 2.7µM* | · | -2% | 2% | -3%
O=C(O)CCCn1c(O)c(C=C2N=c3ccccc3=N2)sc1=S | · | 6µM* | · | -5% | 11% | -10%
COc1ccc(O)c(/C=N/Nc2nc3ccccc3[nH]2)c1 | -5% | 6.7µM* | ? | ? | ? | 5%
O=C(COC(=O)/C=C/C(=O)OCC(=O)NC12CC3CC(CC(C3)C1)C2)NC12CC3CC(CC(C3)C1)C2 | 1% | 0% | -55% | -3% | 0% | 0%
O=C(Nc1sc2c(c1C(=O)NCc1ccco1)CCCC2)c1ccc2c(c1)OCO2 | 5% | 12µM* | ? | ? | 10µM* | 0%
Cc1ccc(NC(=O)c2ncoc2-c2ccco2)cc1Cl | · | 11µM* | · | · | · | ·
O=C(N/N=C/c1ccccc1F)c1cccc(NC(=O)c2ccccc2Cl)c1 | · | 13µM* | · | 17% | 7% | 19%
O=S(=O)(NCCS(=O)(=O)N1CCN(c2ccccc2)CC1)c1ccc(Br)cc1 | · | -1% | · | · | · | ·
COc1cccc(Cn2nnc(C(=O)NCc3ccc(Cl)cc3Cl)c2N)c1 | · | -1% | 6% | · | · | ·
SMILES | KinaseGlo FLuc | FLuc modulator | SMN2 splice enh | Rab9 prom act | ELG1 genotoxic | NPC1 prom act
Cc1cc(C(=O)CSc2ccc(F)cc2)cc(C)c1O | · | 19µM* | · | 17% | ? | 12%
CCNC(=O)c1sc2cc(C)ccc2c1Cl | 0% | 11µM* | 30% | 3.2µM* | ? | ?
CCOC(=O)c1c(C)nc2c(C)cccn12 | -3% | 2% | -58% | -6% | 7% | 0%
Cc1c(CN(C)C(=O)c2nn(C)cc2[N+](=O)[O-])cnn1C | -5% | 6% | -10% | -6% | -4% | 2%
Cc1ccc(NC(=O)CNC(=O)c2ccco2)cc1 | · | ? | · | 4µM* | 17% | ?
NC(=O)Cn1nnc(-c2ccc(NC(=O)c3ccc(F)cc3)cc2)n1 | -1% | ? | 14µM* | ? | ? | ?
COc1ccc(OC)c(/C=C/C(=O)Nc2ccc3c(c2)CCC3)c1 | 5% | 11µM* | 12% | 1% | 0% | 6%
CCOC(=O)c1cnc2c(-c3ccccc3)cnn2c1N | -6% | 0.6µM* | 10µM* | 0.5µM* | ? | 0.63µM*
Cc1noc(C)c1COc1cccc(C(=O)Nc2ccc(Br)cc2F)c1 | · | · | · | · | 8% | ·
COCCCNC(=O)COc1ccc(Br)cc1Cl | 0% | ? | 16µM* | ? | ? | ?
Brc1ccc(-c2nc(-c3ccncc3)no2)cc1 | · | 2.4µM* | · | 3.2µM* | ? | 2.2µM*
COC(=O)C1(C(=O)OC)C/C=C\C/C=C\c2ccccc2[C@@H]1C[N+](=O)[O-] | 0% | · | 2% | · | · | ·
O=S(=O)(O)c1cc(O)c2c(O)c(N=Nc3cc(Cl)ccc3O)c(S(=O)(=O)O)cc2c1 | · | 21µM* | · | -10% | -4% | -7%
CCOC(=O)c1sc(NC(=O)c2ccc3ncsc3c2)nc1C | 0% | 0.95µM* | 2.8µM* | -37% | 2.3µM* | -33%
O=C(Cn1nnc2sc(-c3ccccc3)cc2c1=O)Nc1cccc(C(F)(F)F)c1 | · | -14% | 6% | · | · | ·
COc1ccc(N2CC(C(=O)Nc3cc(C)ccn3)CC2=O)cc1 (centres undefined) | · | 0% | · | -2% | -5% | 3%
CSc1ccc(/C=N/NC(=O)c2cc(O)cc(O)c2)cc1 | ? | 9.5µM* | ? | ? | ? | ?
O=C1S/C(=C/c2ccc(N3CCOCC3)o2)C(=O)N1Cc1ccc(F)cc1 | -6% | ? | -17% | -4% | 1% | 0%
Cc1ccc(OCC(=O)OCC(=O)c2cccc([N+](=O)[O-])c2)cc1C | · | 2% | · | 5% | 14% | 1%
COc1ccccc1OC(=O)c1ccc(S(=O)(=O)N(C)C)cc1 | -4% | -19% | 3% | -2% | -4% | -1%
c1ccc(-c2cn3nc(-c4ccccc4)cnc3n2)cc1 | -6% | 0.21µM* | 2µM* | 0.45µM* | ? | 0.63µM*
CCCCn1nc(CC(=O)NCCN(CC)CC)c2ccccc2c1=O | · | 0% | · | -3% | 2% | 1%
COc1ccccc1C(=O)N/C(=C\c1cn(S(=O)(=O)N(C)C)c2ccccc12)C(=O)N1CCCCC1 | · | 0% | · | -3% | 0% | 2%
COc1ccc(C2=NN(C(C)=O)C(c3cn(-c4ccccc4)nc3-c3cccs3)C2)cc1 (centres undefined) | · | 4% | -4% | · | · | ·
COc1cc(/C=C/C(=O)OCN2C(=O)c3ccccc3C2=O)ccc1OC(F)F | · | 2% | · | -3% | 6% | -1%
